According to the supplement of paper PMC10849652:
About 7,900 targets were measured; listed, in parts, are those with a hit and a random draw of the rest. About 0.6% of all pairs of compound and target were hits.

Columns and labels:
Assay in all cases: log2 fold change, soluble protein after heating vs DMSO (PISA); higher = thermal stabilisation; K562 cells, 10 uM, 30 min; active = over 0.2 and 3.5 SD of the protein, either way, in both replicates (recomputed)
[1] = compound: CS(=O)(=O)c1ccc(-c2cnc(N)c(C(=O)Nc3ccccc3)n2)cc1
Procedure, shortened: (§1)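 K562 cells (2×10^6 cells/mL) were treated with 10 μM compound for 30 min, and aliquots were heated for 3 min over 48°C-58°C. Pooled aliquots were extracted in PBS with 0.5% NP-40 at 4°C, and the supernatant after 21,000xg for 90 min was measured by TMTpro 16plex LC-MS/MS with channel sums equalised. Reported thermal stability, relative to control samples and from duplicates, is a log2 fold change.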

[2] = compound: C[C@@H](Oc1cc(-c2cnn(C3CCNCC3)c2)cnc1N)c1c(Cl)ccc(F)c1Cl [crizotinib]
Procedure, shortened: as §1

[3] = compound: C[C@@H]1COCCN1C2=NC(=NC(=C2)C3(CC3)S(=O)(=O)C)C4=C5C=CNC5=CC=C4
Procedure, shortened: as §1

[4] = compound: C[C@H](C1=CC=C(C=C1)C(=O)NC2=C3C=CNC3=NC=C2)N
Procedure, shortened: as §1

[5] = compound: C[C@H](Nc1ncnc2nc[nH]c12)c1cc2cccc(Cl)c2c(=O)n1-c1ccccc1 [duvelisib]
Procedure, shortened: as §1

[6] = compound: Cc1cc(Nc2cc(CN3CCOCC3)c3nc(C)c(Cc4ccc(Cl)cc4F)n3n2)n[nH]1 [gandotinib]
Procedure, shortened: as §1

[7] = compound: Cc1cc(Nc2cc(N3CCN(C)CC3)nc(Sc3ccc(NC(=O)C4CC4)cc3)n2)n[nH]1 [tozasertib]
Procedure, shortened: as §1

[8] = compound: Cc1cc(SCc2sc(-c3ccc(C(F)(F)F)cc3)nc2C)ccc1OCC(=O)O
Procedure, shortened: as §1

[9] = compound: Cc1ccc(-n2nc(C(C)(C)C)cc2NC(=O)Nc2ccc(OCCN3CCOCC3)c3ccccc23)cc1 [doramapimod]
Procedure, shortened: as §1

[10] = compound: Cc1ccc(C(=O)N(CCCN)[C@@H](c2nc3cc(Cl)ccc3c(=O)n2Cc2ccccc2)C(C)C)cc1 [ispinesib]
Procedure, shortened: as §1

Measured: log2 fold change

KDM3B (UniProt Q7LBC6)
inactive: [1] 0.045 | [2] 0.001 | [3] 0.086 | [4] -0.044 | [5] 0.015 | [6] -0.045 | [7] 0.06 | [8] 0.012 | [9] -0.077 | [10] 0.015

IPO7 (UniProt O95373)
inactive: [1] -0.011 | [2] -0.138 | [3] 0.042 | [4] -0.07 | [5] 0.029 | [6] -0.185 | [7] 0.102 | [8] 0.073 | [9] -0.054 | [10] -0.077

ILVBL (UniProt A1L0T0)
Sequence of UniProt A1L0T0 (A1L0T0 whole entry, looked up): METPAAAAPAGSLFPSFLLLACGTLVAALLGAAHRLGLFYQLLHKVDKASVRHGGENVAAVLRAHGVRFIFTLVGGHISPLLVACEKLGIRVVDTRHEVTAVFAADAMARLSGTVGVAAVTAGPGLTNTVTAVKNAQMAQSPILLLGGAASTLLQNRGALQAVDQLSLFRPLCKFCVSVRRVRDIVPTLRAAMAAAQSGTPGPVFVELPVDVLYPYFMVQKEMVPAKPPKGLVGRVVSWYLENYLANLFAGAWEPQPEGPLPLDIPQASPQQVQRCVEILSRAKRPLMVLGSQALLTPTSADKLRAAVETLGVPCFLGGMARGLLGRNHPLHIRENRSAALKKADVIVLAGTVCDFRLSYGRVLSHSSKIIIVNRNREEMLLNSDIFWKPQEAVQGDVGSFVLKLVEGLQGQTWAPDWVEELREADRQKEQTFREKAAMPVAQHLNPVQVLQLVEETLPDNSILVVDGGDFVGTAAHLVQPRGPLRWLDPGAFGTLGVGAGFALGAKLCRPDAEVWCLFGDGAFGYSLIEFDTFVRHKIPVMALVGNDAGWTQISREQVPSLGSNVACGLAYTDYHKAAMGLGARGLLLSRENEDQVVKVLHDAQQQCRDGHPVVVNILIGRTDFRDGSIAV
inactive: [1] 0.055 | [2] 0 | [3] 0.058 | [4] 0.061 | [5] 0.106 | [6] 0.02 | [7] -0.067 | [8] -0.005 | [9] -0.003
active: [10] 0.213

MAP2K1 (UniProt Q02750)
inactive: [1] 0.055 | [2] -0.019 | [3] 0.088 | [4] -0.092 | [5] 0.059 | [6] 0.005 | [7] -0.009 | [8] -0.038 | [9] -0.05 | [10] -0.009

MCL1 (UniProt Q07820)
Sequence of UniProt Q07820 (Q07820 whole entry, looked up): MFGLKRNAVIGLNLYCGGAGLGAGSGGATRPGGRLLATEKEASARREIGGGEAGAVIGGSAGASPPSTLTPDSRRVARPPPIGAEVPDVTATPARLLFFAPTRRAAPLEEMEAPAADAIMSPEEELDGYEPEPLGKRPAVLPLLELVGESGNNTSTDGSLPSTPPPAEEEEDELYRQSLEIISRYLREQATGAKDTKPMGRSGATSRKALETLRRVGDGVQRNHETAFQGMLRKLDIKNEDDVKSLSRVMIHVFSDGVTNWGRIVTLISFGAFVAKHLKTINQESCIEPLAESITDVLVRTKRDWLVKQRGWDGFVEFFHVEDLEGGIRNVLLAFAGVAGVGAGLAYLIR
inactive: [1] -0.079 | [2] 0.043 | [3] -0.158 | [4] -0.006 | [5] 0.052 | [6] 0.042 | [7] -0.056 | [8] 0.01 | [9] 0.109 | [10] -0.441

LEMD2 (UniProt Q8NC56)
inactive: [1] -0.001 | [3] 0.084 | [4] -0.057 | [5] -0.016 | [6] -0.17 | [7] 0.008 | [8] 0.109 | [9] 0.079
active: [2] -0.286 | [10] -0.438

LUC7L (UniProt Q9NQ29)
Sequence of UniProt Q9NQ29 (Q9NQ29 whole entry, looked up): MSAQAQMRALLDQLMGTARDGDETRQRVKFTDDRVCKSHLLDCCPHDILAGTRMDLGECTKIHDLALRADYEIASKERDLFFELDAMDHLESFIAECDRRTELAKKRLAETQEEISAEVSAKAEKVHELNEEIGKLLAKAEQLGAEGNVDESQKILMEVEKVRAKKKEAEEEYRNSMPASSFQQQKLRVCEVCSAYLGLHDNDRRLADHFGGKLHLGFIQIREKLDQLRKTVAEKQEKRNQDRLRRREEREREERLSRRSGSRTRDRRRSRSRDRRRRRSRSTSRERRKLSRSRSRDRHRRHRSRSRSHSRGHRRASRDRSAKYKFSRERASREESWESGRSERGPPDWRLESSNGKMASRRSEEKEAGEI
inactive: [1] -0.009 | [2] -0.028 | [3] -0.033 | [4] -0.001 | [5] -0.042 | [6] 0.199 | [7] 0.06 | [8] 0.033 | [9] 0.029 | [10] -0.007

IGFBP3 isoform 2 (UniProt P17936)
Sequence of UniProt P17936 (P17936 whole entry, looked up): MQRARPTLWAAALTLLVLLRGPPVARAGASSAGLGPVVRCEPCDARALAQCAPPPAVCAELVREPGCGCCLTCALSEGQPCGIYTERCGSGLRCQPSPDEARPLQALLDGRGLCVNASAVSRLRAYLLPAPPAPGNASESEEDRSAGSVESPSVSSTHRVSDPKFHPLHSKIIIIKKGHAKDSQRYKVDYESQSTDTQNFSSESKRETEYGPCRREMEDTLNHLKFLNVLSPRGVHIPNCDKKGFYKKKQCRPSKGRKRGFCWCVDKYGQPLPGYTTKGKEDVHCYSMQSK
inactive: [1] -0.097 | [2] -0.176 | [3] -0.063 | [4] -0.149 | [5] 0.068 | [6] -0.545 | [7] -0.092 | [8] 0.027 | [9] -0.243

LMBRD2 (UniProt Q68DH5)
active: [10] -0.328
inactive: [1] 0.034 | [2] -0.156 | [3] -0.042 | [4] -0.152 | [5] 0.001 | [6] -0.049 | [7] -0.016 | [8] -0.065 | [9] 0.011

LSS (UniProt P48449)
active: [2] 0.77
inactive: [1] 0.043 | [3] 0.081 | [4] 0.02 | [5] 0.044 | [6] 0.044 | [7] 0.103 | [8] 0.017 | [9] 0.024 | [10] 0.111

MARCKSL1 (UniProt P49006)
inactive: [1] 0.032 | [2] 0.09 | [3] -0.006 | [4] -0.094 | [5] 0.025 | [6] -0.006 | [7] -0.033 | [8] -0.074 | [9] -0.047 | [10] 0.071

LDLR (UniProt P01130)
Sequence of UniProt P01130 (P01130 whole entry, looked up): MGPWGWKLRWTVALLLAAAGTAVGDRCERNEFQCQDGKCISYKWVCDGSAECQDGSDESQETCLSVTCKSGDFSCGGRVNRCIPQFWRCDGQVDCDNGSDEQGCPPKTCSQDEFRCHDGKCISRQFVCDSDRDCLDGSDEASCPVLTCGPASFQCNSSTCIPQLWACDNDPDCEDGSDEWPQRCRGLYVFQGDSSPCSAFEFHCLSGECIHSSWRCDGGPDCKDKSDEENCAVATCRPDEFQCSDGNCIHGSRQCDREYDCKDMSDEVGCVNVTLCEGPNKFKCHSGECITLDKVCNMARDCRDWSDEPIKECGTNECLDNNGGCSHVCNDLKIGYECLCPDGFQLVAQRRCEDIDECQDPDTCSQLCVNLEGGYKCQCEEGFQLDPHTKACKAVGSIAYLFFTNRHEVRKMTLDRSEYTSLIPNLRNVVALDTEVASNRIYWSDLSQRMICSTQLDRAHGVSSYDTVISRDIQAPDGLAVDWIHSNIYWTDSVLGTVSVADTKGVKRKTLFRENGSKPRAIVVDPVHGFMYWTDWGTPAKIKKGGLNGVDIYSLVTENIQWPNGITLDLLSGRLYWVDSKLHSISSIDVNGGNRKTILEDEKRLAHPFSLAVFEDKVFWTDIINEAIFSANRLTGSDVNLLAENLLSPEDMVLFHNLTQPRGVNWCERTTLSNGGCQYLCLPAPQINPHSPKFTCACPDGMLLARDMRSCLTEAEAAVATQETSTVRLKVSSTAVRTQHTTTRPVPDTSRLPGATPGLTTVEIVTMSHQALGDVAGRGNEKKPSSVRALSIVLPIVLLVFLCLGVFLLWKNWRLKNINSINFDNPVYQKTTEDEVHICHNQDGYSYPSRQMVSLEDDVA
active: [2] -0.363
inactive: [1] -0.005 | [3] -0.05 | [4] -0.045 | [5] -0.05 | [6] -0.038 | [7] -0.088 | [8] -0.094 | [9] -0.017 | [10] -0.052

IMMT isoform 4 (UniProt Q16891)
inactive: [1] 0.017 | [2] -0.102 | [3] 0.084 | [4] -0.012 | [5] 0.019 | [6] -0.093 | [7] 0.002 | [8] 0 | [9] -0.014 | [10] -0.202

IPO9 (UniProt Q96P70)
inactive: [1] -0.04 | [2] -0.031 | [3] 0.051 | [4] -0.042 | [5] 0.007 | [6] -0.146 | [7] 0.143 | [8] 0.041 | [9] 0.008 | [10] 0.062

MAP2K7 isoform 4 (UniProt O14733)
Sequence of UniProt O14733 (O14733 whole entry, looked up): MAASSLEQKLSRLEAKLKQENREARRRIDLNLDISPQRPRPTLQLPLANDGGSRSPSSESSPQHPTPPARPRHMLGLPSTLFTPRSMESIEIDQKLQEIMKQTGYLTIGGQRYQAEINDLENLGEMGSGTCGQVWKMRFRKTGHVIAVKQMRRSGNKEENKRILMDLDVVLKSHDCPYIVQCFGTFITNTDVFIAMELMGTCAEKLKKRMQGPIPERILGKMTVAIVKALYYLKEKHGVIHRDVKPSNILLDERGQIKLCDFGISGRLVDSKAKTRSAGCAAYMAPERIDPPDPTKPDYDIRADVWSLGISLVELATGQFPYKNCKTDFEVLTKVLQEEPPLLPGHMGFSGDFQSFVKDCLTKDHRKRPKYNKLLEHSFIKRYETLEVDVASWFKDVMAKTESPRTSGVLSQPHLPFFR
inactive: [1] 0.017 | [2] -0.112 | [3] 0.003 | [4] -0.003 | [5] 0.018 | [6] -0.055 | [7] -0.057 | [8] -0.038 | [9] 0 | [10] -0.051

MAP3K20 (UniProt Q9NYL2)
inactive: [1] -0.003 | [2] -0.01 | [3] -0.065 | [4] 0.059 | [5] -0.022 | [6] -0.025 | [7] 0.002 | [8] 0.053 | [9] -0.072 | [10] -0.141

KHDC4 (UniProt Q7Z7F0)
inactive: [1] 0.045 | [2] -0.091 | [3] 0 | [4] -0.074 | [5] 0.255 | [6] -0.052 | [7] 0.013 | [8] 0.207 | [9] -0.054 | [10] 0.027

LNPEP (UniProt Q9UIQ6)
inactive: [1] 0.028 | [2] 0.015 | [3] 0.023 | [4] -0.053 | [5] 0.053 | [6] 0.028 | [7] -0.023 | [8] -0.008 | [9] -0.013 | [10] -0.039

INTS7 (UniProt Q9NVH2)
Sequence of UniProt Q9NVH2 (Q9NVH2 whole entry, looked up): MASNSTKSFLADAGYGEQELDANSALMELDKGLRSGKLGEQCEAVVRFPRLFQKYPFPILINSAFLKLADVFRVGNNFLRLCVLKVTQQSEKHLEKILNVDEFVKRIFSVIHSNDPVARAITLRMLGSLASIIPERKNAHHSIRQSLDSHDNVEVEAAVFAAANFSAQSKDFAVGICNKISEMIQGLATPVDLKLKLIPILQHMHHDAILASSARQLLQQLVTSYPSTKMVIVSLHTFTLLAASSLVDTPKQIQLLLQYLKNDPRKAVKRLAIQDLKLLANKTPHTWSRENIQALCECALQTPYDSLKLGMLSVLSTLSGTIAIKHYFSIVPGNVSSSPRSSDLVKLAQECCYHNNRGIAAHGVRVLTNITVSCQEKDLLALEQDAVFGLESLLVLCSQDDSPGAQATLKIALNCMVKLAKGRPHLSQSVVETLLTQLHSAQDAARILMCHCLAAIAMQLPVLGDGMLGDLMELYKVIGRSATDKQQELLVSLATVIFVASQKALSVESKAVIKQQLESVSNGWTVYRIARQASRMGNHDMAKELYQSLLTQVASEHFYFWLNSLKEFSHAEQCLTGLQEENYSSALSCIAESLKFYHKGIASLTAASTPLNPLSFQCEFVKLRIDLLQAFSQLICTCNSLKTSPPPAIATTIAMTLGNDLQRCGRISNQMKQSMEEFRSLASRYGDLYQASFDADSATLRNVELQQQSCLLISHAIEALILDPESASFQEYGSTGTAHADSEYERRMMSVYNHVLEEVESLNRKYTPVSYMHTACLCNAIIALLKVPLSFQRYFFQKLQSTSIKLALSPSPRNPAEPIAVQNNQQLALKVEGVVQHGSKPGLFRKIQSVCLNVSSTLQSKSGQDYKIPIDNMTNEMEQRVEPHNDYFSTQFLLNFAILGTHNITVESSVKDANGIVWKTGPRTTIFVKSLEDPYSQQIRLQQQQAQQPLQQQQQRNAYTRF
inactive: [1] 0.009 | [2] -0.133 | [3] -0.053 | [4] -0.054 | [5] 0 | [6] 0.211 | [7] 0.008 | [8] 0.014 | [9] -0.091 | [10] -0.036

MAP2K2 (UniProt P36507)
inactive: [1] 0.013 | [2] -0.055 | [3] 0.069 | [4] -0.052 | [5] 0.02 | [6] -0.069 | [7] -0.041 | [8] -0.01 | [9] -0.038 | [10] -0.058

LBR (UniProt Q14739)
active: [6] -0.359
inactive: [1] 0.025 | [2] 0.152 | [3] 0.016 | [4] -0.031 | [5] -0.014 | [7] -0.026 | [8] 0.017 | [9] -0.02 | [10] -0.08

LIAS (UniProt O43766)
Sequence of UniProt O43766 (O43766 whole entry, looked up): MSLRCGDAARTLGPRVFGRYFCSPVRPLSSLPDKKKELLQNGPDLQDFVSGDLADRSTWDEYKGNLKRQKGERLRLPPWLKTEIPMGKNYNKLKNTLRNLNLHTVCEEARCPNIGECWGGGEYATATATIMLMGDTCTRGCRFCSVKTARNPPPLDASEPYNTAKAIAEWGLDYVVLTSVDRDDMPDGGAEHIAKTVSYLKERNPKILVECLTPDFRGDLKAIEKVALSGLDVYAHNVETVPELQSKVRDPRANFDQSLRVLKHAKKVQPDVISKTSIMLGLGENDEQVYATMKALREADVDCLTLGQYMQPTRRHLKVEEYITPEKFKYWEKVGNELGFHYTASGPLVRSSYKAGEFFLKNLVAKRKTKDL
inactive: [1] 0.035 | [2] 0.03 | [3] 0.039 | [4] 0.075 | [5] 0.043 | [6] 0.086 | [7] -0.015 | [8] -0.08 | [9] 0 | [10] -0.24

INPP5B (UniProt P32019)
inactive: [1] 0.057 | [2] -0.096 | [3] -0.02 | [4] 0.042 | [5] -0.045 | [6] 0.017 | [7] 0.151 | [8] 0.029 | [9] 0.095 | [10] -0.005

MICOS13 (UniProt Q5XKP0)
inactive: [1] 0.049 | [2] -0.164 | [3] 0.156 | [4] -0.08 | [5] 0.031 | [6] -0.216 | [7] -0.047 | [8] -0.055 | [9] -0.027
active: [10] -0.257

MAST4 (UniProt O15021)
inactive: [1] -0.041 | [2] -0.188 | [3] 0.064 | [4] -0.114 | [5] 0.091 | [6] -0.301 | [7] -0.03 | [8] 0.053 | [9] -0.088 | [10] 0.007

IRF3 (UniProt Q14653)
inactive: [1] -0.146 | [2] 0.007 | [3] 0.056 | [4] -0.027 | [5] 0.067 | [6] -0.068 | [7] 0.039 | [8] 0.053 | [9] -0.038 | [10] 0.022

LPIN1 isoform 7 (UniProt Q14693)
inactive: [1] 0 | [2] -0.184 | [3] -0.034 | [4] 0.031 | [5] -0.052 | [6] -0.079 | [7] -0.021 | [8] -0.043 | [9] 0.067 | [10] -0.037

LMF2 (UniProt Q9BU23)
Sequence of UniProt Q9BU23 (Q9BU23 whole entry, looked up): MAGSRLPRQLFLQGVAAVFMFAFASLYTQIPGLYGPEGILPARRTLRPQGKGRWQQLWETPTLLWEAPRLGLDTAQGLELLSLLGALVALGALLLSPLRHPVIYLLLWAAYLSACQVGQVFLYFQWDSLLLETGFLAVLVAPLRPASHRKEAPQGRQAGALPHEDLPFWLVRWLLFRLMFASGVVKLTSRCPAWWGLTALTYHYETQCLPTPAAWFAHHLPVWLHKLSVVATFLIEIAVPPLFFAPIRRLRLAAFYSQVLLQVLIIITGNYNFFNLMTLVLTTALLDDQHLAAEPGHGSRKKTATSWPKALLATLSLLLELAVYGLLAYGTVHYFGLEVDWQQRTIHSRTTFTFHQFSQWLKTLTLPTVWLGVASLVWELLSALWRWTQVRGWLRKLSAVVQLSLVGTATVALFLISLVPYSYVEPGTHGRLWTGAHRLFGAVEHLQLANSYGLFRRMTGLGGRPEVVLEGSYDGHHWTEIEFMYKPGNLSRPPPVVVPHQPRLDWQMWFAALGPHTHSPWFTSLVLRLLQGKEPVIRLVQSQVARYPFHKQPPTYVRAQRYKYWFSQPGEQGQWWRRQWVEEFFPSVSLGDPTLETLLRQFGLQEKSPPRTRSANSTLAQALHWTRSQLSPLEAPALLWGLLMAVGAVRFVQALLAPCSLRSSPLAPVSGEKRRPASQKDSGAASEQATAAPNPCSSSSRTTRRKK
inactive: [1] 0.039 | [2] 0.016 | [3] -0.05 | [4] 0.053 | [5] 0.002 | [6] 0.023 | [7] 0.088 | [8] 0.023 | [9] 0.046 | [10] -0.075

MEAK7 (UniProt Q6P9B6)
active: [2] -0.259
inactive: [1] -0.005 | [3] 0.049 | [4] 0.005 | [5] 0.121 | [6] -0.224 | [7] 0.018 | [8] 0.024 | [9] 0.031 | [10] -0.139

IK (UniProt Q13123)
inactive: [1] -0.041 | [2] 0.021 | [3] -0.037 | [4] 0.186 | [5] 0.034 | [6] 0.022 | [7] 0.05 | [8] -0.007 | [9] 0.016 | [10] 0.065
